Experimental data published in PubChem BioAssay (EPA / NIEHS).
“And” between values parts separate entries of the source, which are not always exact repeats. Equal values may be shown once. Records with an inconclusive call do not appear. More than one record can exist for a structure, and the calls need not agree. The source made the active and inactive calls. Rule for the calls: active = hit-call score of the fitted dose curve at least 0.9, where 1 is the maximum; inconclusive = response in the unintended direction; inactive = score below 0.9.

Each molecule was assayed against Peroxisome proliferator-activated receptor gamma (Homo sapiens) (UniProt P37231) (assay: ATG_PPARg_TRANS: Attagene TRANS-FACTORIAL HepG2 Assay for human Peroxisome Proliferator-activated Receptor-gamma (PPARg) (AID 2283007)).
Sequence of Peroxisome proliferator-activated receptor gamma (Homo sapiens) (P37231 whole entry, looked up): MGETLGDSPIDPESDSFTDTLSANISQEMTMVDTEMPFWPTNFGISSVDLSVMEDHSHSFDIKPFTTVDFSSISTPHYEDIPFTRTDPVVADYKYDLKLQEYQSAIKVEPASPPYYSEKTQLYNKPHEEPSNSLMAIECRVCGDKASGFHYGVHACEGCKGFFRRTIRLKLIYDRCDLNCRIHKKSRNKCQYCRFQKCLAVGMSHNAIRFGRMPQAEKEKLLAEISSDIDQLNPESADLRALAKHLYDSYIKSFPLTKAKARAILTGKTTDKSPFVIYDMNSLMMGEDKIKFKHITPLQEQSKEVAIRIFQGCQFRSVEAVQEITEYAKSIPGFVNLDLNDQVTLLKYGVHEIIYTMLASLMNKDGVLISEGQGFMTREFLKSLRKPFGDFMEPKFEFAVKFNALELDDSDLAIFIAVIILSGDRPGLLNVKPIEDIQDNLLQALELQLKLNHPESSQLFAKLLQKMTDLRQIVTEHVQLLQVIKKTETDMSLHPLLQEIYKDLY
Experimental: ATG_TRANS is a cell-based, multiplexed-readout assay that uses HepG2, a human liver cell line, with measurements taken at 24 hours after chemical dosing in a 24-well plate.ATG_PPARg_TRANS is one of 30 assay component(s) measured or calculated from the ATG_TRANS assay. It is designed to make measurements of mRNA induction, a form of inducible reporter, as detected with fluorescence intensity signals by Reverse transcription polymerase chain reaction (RT-PCR) and Capillary electrophoresis technology.Data from the assay component ATG_PPARg_TRANS was analyzed into 1 assay endpoint. This assay endpoint, ATG_PPARg_TRANS, was analyzed in the positive analysis fitting direction relative to DMSO as the negative control and baseline of activity. Using a type of inducible reporter, measures of mRNA for gain-of-signal activity can be used to understand the reporter gene at the transcription factor-level as they relate to the gene PPARG. Furthermore, this assay endpoint can be referred to as a primary readout, because this assay has produced multiple assay endpoints where this one serves a reporter gene function. To generalize the intended target to other relatable targets, this assay endpoint is annotated to the nuclear receptor intended target family, where the subfamily is non-steroidal.
Human liver HepG2 cells are transiently transfected with multiple reporter transcription units (MRTUs) in 6-well plates using FuGene 6 reagent (Roche; 3 ml FuGene/1 mg DNA). The MRTU constructs are regulated by a cis-regulating element (promoter). […] A major difference between the CIS and TRANS system is that in CIS activities of endogenous TFs are measured, whereas the TRANS assay evaluates changes in activities of exogenous, chimeric NR-Gal4 proteins. […] At the end of 24 hour incubation, total RNA was isolated using TriZol reagent (Invitrogen). The isolated RNA is then reverse-transcribed using oligo(dT) primer and Mo-MLV reverse transcriptase (Invitrogen) with DNAse I (Ambion) treatment for 30 min. The one-tenth of the produced cDNA was amplified by PCR using Taq DNA polymerase (Invitrogen) and two reporter sequence-specific primers. The PCR products were fluorescently labeled by primer extension with 6-arboxyfluorescein (6-FAM) 5'-labeled reporter sequence-specific primer (2 min at 95 C, 20 s at 68 C and 10 min at 72 C) and these products were digested with 5U of HpaI (New England Biolabs) for 2h at 37 C. The fragments were purified using Qiaquick PCR columns (Qiagen), analyzed on an ABI 3130xL genetic analyzer (Applied Biosystems) with peak positions identified by using a set of X-rhodamine (ROX)-labeled MapMarker1000 molecular weight standards (BioVentures). The raw capillary electrophoresis data was processed using Attagraph software (Attagene).
In the case of COC(=O)CC(C(C)=O)C(=O)OC (stereo not given), the outcome is reported as “inactive”. COC(=O)C(F)(F)C(F)(F)C(F)(F)F was tested, and the outcome was “inactive”. For CS(=O)(=O)c1ccc([C@@H](CC2CCCC2)C(=O)Nc2cnccn2)cc1Cl, the outcome was “inactive”. Brc1ccc(Oc2ccc(Br)cc2Br)cc1 was tested, and the outcome was “inactive”. In the case of Cc1cc(=O)oc2cc(O)ccc12, the outcome is reported as “inactive”. For CCOC(=O)CN[C@@H](C(=O)N1CC[C@H]1C(=O)NCc1ccc(/C(N)=N/O)cc1)C1CCCCC1, the outcome was “inactive”. For FC(OC(F)(F)C(F)(F)C(F)(F)F)C(F)(F)F (stereo not given), the outcome was “inactive”. With CCC(C)c1ccccc1O (stereo not given) the outcome was “inactive”. For CCc1ccccc1O, the outcome was “inactive”. In the case of Cc1cc(Cc2cc(C)cc(C(C)(C)C)c2O)c(O)c(C(C)(C)C)c1, the AC50 is reported as 12.6 µM (active). In the case of C/C=C/C(=O)C1=C(C)CCCC1(C)C, the AC50 is reported as 64.7 µM (active). In the case of C=CC(=O)OCCC(F)(F)C(F)(F)C(F)(F)C(F)(F)C(F)(F)C(F)(F)F, the outcome is reported as “inactive”. With CCCCCCc1ccc(N)cc1 the outcome was “inactive”. In the case of OCC(F)(F)C(F)(F)C(F)(F)C(F)(F)C(F)(F)C(F)(F)C(F)(F)C(F)(F)C(F)(F)C(F)(F)C(F)(F)F, the outcome is reported as “inactive”. For O=C(F)C(F)(F)C(F)(F)C(F)(F)C(F)F, the outcome was “inactive”. Cc1cncc(C)c1 was tested, and the outcome was “inactive”. With c1cnc2c(c1)ccc1cccnc12 the outcome was “inactive”. O=S(=O)(c1ccc(OCc2ccccc2)cc1)c1ccccc1O was tested, and the AC50 was 0.66 µM (active). CCCCC(CC)C(=O)O (stereo not given) was tested, and the outcome was “inactive”. In the case of NC(=NCCCCCCN=C(N)/N=C(\N)Nc1ccc(Cl)cc1)/N=C(\N)Nc1ccc(Cl)cc1, the outcome is reported as “inactive” and the AC50 is reported as 8.54 µM (active). With c1cc2cccc3c4cccc5cccc(c(c1)c23)c54 the outcome was “inactive”. CC(C)c1c(C(=O)Nc2ccccc2)c(-c2ccccc2)c(-c2ccc(F)cc2)n1CC[C@@H](O)C[C@@H](O)CC(=O)O was tested, and the AC50 was 20.3 µM (active) and 19.6 µM (active). In the case of FC(F)(F)N1C(F)(F)C(F)(F)OC(F)(F)C1(F)F, the outcome is reported as “inactive”. In the case of FC(F)(F)C(F)(F)C(F)(F)Br, the outcome is reported as “inactive”. In the case of COc1ccc(C#N)cc1, the outcome is reported as “inactive”. With CC(C)[C@@H]1CC[C@@H](C)C[C@H]1O the outcome was “inactive”. In the case of C=C(c1ccc(C(=O)O)cc1)c1cc2c(cc1C)C(C)(C)CCC2(C)C, the AC50 is reported as 11.1 µM (active) and 14.2 µM (active). In the case of CCc1cccc(CC)c1N(COC)C(=O)CS(=O)(=O)O, the outcome is reported as “inactive”. COC1=CC(=O)C[C@@H](C)[C@]12Oc1c(Cl)c(OC)cc(OC)c1C2=O was tested, and the outcome was “inactive”. For CCCCCCCCCCCC[N+](C)(C)CCCCCCCCCCCC, the outcome was “inactive”. For O=C(Nc1cccc([N+](=O)[O-])c1)c1cc2ccccc2cc1O, the AC50 was 6.92 µM (active). For CCCCc1oc2ccccc2c1C(=O)c1cc(I)c(OCCN(CC)CC)c(I)c1, the outcome was “inactive”. CCCCCc1ccc(O)cc1 was tested, and the AC50 was 41.4 µM (active). O=C(OC(=O)C(F)(F)C(F)(F)F)C(F)(F)C(F)(F)F was tested, and the outcome was “inactive”. CCCCCCCCCCCC[N+](C)(C)Cc1ccccc1 was tested, and the outcome was “inactive”. CNNCc1ccc(C(=O)NC(C)C)cc1 was tested, and the outcome was “inactive”. Nc1ccc(O)c(C(=O)O)c1 was tested, and the outcome was “inactive”. In the case of FC(F)(F)C1(F)C(F)(F)C(F)(F)C(F)(F)C1(F)F, the outcome is reported as “inactive”. In the case of C=CC(C)(CCC=C(C)C)OC(C)=O (stereo not given), the outcome is reported as “inactive”.
